Data from ChEMBL document CHEMBL1961873, “Compounds: GSK PKIS; Assays: Nanosyn kinase panel” (2012).

Experiments:
[1] = system: Epidermal growth factor receptor (Homo sapiens), P00533 [T790M]; details: at 1 µM
[2] = system: Epidermal growth factor receptor (Homo sapiens), P00533 [L858R,T790M]; details: at 0.1 µM
[3] = system: Epidermal growth factor receptor (Homo sapiens), P00533 [L858R,T790M]; details: at 1 µM
[4] = target: Ephrin type-A receptor 2 (Homo sapiens) (UniProt P29317); details: at 0.1 µM
Chain of Ephrin type-A receptor 2 (Homo sapiens) (P29317 whole entry): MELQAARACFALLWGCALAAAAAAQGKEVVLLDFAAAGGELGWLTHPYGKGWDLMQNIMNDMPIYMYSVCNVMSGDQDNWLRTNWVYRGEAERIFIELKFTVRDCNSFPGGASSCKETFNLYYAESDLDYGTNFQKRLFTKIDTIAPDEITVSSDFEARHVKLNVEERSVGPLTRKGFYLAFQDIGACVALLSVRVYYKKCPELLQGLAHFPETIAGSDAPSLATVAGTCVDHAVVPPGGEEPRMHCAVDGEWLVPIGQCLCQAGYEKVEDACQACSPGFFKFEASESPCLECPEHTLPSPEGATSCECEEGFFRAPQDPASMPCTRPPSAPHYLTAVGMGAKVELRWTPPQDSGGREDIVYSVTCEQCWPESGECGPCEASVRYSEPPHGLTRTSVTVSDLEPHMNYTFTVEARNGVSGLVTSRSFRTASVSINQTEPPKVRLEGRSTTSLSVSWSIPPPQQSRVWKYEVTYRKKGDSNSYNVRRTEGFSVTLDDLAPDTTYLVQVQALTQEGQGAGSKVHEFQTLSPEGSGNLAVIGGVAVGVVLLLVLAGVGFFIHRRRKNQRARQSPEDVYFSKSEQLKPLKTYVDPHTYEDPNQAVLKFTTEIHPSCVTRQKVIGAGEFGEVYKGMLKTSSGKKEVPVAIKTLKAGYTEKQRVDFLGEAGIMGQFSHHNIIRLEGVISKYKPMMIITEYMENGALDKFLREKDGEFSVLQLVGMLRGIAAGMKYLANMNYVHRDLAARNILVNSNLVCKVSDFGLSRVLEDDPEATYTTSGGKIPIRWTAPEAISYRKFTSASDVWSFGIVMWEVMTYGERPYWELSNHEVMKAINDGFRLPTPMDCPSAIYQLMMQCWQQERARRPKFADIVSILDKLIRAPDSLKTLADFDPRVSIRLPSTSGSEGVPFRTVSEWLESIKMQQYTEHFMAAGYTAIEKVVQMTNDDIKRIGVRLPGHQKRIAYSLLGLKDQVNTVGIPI

[5] = target: Ephrin type-A receptor 2 (Homo sapiens) (UniProt P29317); details: at 1 µM
[6] = target: T1, Ephrin type-A receptor 3 (Homo sapiens) (UniProt P29320); details: at 0.1 µM
T1 sequence (whole entry): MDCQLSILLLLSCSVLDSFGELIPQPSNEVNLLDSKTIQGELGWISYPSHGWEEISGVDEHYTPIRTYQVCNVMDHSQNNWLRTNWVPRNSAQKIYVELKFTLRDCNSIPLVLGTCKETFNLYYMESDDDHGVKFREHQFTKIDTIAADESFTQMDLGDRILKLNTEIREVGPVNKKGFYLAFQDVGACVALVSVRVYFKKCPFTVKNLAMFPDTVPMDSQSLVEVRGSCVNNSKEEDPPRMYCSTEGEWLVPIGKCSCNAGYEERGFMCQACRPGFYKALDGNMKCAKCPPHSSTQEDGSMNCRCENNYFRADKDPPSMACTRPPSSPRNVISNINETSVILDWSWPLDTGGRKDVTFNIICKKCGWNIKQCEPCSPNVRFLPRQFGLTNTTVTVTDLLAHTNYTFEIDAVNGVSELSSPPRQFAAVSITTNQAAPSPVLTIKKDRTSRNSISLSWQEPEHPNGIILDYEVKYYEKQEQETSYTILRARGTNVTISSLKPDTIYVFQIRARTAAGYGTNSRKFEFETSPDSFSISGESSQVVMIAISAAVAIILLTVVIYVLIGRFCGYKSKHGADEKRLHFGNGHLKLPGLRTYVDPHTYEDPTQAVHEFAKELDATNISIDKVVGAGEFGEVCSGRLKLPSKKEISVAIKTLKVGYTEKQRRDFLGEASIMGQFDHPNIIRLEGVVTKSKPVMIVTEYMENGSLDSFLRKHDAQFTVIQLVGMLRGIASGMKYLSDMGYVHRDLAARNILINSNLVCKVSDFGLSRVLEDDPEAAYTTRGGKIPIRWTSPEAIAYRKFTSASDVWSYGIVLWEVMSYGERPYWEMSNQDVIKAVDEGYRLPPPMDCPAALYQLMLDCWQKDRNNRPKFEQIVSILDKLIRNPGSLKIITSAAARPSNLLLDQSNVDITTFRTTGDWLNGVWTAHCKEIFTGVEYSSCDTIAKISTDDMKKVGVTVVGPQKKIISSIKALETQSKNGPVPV

[7] = target: T1, Ephrin type-A receptor 3 (Homo sapiens); details: at 1 µM
[8] = target: Ephrin type-A receptor 4 (Homo sapiens) (UniProt P54764); details: at 0.1 µM
[9] = target: Ephrin type-A receptor 4 (Homo sapiens) (UniProt P54764); details: at 1 µM
[10] = target: T2, Ephrin type-B receptor 2 (Homo sapiens) (UniProt P29323); details: at 0.1 µM
T2 sequence (whole entry): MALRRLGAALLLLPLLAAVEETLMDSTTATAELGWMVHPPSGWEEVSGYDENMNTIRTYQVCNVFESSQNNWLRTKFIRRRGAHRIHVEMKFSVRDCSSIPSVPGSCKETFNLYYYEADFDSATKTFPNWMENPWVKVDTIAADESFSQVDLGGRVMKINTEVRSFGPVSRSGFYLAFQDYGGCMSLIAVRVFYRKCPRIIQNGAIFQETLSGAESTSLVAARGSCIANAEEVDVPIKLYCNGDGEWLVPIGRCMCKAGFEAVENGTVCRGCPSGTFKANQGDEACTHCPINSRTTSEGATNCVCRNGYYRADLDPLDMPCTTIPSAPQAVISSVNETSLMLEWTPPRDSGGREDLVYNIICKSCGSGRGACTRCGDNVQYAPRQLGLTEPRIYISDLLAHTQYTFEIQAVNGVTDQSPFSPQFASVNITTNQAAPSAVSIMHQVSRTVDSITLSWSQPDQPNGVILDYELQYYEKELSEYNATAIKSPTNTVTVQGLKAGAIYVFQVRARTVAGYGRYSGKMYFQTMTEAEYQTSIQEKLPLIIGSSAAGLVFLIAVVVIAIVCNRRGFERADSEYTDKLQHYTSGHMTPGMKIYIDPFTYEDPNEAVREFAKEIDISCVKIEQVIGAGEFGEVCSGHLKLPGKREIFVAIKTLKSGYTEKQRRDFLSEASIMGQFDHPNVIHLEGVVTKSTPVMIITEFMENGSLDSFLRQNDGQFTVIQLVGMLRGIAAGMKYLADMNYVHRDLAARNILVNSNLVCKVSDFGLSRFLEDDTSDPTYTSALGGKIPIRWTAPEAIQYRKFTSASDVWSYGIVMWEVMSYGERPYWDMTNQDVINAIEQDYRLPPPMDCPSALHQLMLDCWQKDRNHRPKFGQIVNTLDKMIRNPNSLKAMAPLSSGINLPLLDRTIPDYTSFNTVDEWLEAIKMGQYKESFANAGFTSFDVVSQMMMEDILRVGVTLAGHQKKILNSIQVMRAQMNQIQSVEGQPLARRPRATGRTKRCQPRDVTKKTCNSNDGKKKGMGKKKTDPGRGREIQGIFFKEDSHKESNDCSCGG

[11] = target: T2, Ephrin type-B receptor 2 (Homo sapiens); details: at 1 µM
[12] = target: T3, Ephrin type-B receptor 3 (Homo sapiens) (UniProt P54753); details: at 0.1 µM
T3 sequence (whole entry): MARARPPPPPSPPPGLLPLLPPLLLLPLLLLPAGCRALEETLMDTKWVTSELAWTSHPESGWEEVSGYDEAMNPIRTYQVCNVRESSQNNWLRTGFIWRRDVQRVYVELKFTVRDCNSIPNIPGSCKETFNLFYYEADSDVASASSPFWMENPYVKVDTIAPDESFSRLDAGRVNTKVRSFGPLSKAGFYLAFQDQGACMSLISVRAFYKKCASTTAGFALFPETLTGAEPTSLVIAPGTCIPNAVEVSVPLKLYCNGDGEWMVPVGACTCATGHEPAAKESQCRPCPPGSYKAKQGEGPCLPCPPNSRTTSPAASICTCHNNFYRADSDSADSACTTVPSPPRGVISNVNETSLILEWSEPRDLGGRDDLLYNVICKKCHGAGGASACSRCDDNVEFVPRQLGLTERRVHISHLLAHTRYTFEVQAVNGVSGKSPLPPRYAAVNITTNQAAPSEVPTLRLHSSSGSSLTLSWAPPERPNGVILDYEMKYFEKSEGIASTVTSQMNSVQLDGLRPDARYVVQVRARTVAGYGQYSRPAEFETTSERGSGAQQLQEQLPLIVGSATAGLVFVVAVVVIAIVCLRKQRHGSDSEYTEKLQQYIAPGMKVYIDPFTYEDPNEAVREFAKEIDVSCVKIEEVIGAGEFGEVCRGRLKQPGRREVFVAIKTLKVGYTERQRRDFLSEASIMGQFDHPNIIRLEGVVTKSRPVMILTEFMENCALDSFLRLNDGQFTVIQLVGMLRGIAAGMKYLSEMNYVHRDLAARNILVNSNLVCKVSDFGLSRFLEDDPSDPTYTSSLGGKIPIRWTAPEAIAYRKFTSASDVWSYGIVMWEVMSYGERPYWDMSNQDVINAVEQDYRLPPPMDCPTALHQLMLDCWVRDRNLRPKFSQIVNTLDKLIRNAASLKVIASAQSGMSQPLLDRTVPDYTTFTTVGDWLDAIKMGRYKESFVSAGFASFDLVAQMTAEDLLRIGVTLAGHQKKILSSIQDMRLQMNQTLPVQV

[13] = target: T3, Ephrin type-B receptor 3 (Homo sapiens); details: at 1 µM
[14] = target: T4, Ephrin type-B receptor 4 (Homo sapiens) (UniProt P54760); details: at 0.1 µM
T4 sequence (whole entry): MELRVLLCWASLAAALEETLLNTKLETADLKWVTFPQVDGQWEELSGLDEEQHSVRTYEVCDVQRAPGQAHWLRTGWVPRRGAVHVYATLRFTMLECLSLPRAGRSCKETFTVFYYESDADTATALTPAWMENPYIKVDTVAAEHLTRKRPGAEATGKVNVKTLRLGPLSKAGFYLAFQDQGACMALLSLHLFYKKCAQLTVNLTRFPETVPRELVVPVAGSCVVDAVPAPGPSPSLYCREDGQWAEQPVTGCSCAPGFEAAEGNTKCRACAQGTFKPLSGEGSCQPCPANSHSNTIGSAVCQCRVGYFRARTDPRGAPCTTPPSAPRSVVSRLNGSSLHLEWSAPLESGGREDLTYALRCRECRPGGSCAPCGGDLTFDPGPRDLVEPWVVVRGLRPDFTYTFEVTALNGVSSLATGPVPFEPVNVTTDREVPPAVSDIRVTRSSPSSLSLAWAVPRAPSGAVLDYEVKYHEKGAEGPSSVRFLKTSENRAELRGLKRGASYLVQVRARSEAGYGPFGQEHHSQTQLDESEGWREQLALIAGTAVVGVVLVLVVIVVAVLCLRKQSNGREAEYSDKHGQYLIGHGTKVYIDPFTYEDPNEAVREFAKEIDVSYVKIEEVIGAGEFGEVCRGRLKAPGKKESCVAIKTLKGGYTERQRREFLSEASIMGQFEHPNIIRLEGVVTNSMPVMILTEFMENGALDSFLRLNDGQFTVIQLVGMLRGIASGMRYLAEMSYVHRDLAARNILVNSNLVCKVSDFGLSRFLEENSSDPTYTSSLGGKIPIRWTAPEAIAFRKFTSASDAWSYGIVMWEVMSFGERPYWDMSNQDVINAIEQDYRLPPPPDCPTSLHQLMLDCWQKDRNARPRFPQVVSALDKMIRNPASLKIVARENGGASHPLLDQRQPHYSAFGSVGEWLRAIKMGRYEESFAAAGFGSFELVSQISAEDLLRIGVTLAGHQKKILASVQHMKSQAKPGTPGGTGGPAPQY

[15] = target: T4, Ephrin type-B receptor 4 (Homo sapiens); details: at 1 µM
[16] = target: Receptor tyrosine-protein kinase erbB-2 (Homo sapiens) (UniProt P04626); details: at 0.1 µM
[17] = target: Receptor tyrosine-protein kinase erbB-2 (Homo sapiens) (UniProt P04626); details: at 1 µM
[18] = target: Receptor tyrosine-protein kinase erbB-4 (Homo sapiens) (UniProt Q15303); details: at 0.1 µM
[19] = target: Receptor tyrosine-protein kinase erbB-4 (Homo sapiens) (UniProt Q15303); details: at 1 µM
[20] = target: Tyrosine-protein kinase Fer (Homo sapiens) (UniProt P16591); details: at 0.1 µM;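 note: reported figures are averaged percent inhibition of FER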
Chain of Tyrosine-protein kinase Fer (Homo sapiens) (P16591 whole entry, looked up): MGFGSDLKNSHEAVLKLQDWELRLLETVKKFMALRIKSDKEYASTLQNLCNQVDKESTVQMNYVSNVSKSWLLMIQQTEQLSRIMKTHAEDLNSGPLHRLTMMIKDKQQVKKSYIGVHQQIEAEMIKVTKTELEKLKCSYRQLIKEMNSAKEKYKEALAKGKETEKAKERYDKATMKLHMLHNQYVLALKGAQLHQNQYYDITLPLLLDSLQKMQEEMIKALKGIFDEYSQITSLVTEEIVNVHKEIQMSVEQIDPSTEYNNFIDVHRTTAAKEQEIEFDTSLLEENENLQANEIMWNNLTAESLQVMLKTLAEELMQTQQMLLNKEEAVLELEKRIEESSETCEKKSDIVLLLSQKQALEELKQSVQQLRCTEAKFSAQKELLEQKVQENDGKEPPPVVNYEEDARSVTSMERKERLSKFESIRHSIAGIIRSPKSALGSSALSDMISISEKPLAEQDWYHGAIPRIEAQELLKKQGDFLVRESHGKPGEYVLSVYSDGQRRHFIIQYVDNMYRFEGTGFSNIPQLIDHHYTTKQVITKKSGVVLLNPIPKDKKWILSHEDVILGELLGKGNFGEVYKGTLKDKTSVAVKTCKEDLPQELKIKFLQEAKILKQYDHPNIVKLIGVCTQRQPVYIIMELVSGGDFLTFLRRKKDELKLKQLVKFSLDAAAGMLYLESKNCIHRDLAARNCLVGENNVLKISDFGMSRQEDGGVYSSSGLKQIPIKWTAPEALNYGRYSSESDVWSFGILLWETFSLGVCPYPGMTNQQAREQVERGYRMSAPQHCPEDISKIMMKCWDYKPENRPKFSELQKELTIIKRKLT

Chain of Epidermal growth factor receptor (Homo sapiens), P00533 [T790M] (P00533 whole entry T790M): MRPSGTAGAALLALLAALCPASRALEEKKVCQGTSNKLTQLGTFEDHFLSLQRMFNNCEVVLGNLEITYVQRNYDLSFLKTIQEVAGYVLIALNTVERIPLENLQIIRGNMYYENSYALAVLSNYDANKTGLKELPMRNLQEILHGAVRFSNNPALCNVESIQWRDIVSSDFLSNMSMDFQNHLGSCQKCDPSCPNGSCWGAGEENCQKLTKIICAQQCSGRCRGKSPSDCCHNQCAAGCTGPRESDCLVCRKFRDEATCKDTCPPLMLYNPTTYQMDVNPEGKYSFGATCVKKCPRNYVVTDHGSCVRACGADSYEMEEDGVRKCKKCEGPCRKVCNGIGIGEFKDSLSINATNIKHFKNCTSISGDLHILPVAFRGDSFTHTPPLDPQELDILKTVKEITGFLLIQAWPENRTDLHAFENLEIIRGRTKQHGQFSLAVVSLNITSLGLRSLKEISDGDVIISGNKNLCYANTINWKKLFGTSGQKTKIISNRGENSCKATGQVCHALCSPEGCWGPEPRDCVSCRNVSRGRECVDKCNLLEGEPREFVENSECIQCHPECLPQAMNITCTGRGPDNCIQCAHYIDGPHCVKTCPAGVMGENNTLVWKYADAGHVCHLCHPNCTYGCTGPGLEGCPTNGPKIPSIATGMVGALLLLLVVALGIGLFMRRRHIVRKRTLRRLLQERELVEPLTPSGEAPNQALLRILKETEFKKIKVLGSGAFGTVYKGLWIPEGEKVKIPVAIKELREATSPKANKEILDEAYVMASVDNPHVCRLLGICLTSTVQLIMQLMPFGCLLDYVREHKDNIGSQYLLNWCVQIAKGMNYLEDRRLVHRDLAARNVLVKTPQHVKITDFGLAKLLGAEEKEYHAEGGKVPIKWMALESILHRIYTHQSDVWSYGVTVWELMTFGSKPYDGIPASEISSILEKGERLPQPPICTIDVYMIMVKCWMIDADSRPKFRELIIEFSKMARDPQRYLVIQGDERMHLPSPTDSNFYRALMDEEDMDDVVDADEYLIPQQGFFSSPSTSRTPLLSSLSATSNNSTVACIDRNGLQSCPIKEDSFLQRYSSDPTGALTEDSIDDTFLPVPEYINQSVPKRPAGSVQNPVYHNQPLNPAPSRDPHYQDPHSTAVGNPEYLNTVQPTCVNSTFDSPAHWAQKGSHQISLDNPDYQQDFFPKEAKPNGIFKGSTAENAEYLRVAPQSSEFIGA
Chain of Epidermal growth factor receptor (Homo sapiens), P00533 [L858R,T790M] (P00533 whole entry T790M/L858R, looked up): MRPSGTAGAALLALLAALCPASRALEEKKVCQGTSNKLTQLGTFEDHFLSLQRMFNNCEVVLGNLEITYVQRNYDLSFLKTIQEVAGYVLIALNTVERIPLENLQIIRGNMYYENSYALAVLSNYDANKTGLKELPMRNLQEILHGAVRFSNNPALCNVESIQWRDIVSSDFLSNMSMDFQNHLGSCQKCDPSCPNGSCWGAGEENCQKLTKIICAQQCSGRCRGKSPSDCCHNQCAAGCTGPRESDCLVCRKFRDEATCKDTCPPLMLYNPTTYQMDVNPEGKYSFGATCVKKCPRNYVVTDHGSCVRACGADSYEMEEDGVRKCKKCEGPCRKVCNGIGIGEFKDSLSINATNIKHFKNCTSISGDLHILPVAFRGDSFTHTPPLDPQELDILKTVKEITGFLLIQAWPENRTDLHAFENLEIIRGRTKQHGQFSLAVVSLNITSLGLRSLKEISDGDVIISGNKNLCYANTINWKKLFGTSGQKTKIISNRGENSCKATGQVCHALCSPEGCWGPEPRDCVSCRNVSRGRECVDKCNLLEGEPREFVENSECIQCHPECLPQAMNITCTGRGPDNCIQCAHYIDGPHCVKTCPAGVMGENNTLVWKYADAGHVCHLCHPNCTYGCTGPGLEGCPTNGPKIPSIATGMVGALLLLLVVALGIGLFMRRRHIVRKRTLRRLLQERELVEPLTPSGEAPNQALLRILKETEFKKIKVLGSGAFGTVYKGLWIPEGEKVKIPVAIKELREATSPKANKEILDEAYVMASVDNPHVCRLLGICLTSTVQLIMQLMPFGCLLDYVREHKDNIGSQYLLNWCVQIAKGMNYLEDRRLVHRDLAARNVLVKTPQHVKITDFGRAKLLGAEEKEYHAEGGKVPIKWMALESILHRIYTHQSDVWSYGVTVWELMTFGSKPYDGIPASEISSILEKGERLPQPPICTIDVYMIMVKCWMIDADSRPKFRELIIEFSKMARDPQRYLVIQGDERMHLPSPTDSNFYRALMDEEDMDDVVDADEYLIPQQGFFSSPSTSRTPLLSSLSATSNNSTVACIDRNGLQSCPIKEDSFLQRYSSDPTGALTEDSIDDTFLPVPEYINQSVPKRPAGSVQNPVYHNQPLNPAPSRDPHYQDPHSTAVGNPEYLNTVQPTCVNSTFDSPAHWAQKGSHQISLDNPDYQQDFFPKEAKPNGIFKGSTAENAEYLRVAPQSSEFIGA

SMILES	inhibition [1] [%]	inhibition [2] [%]	inhibition [3] [%]	inhibition [4] [%]	inhibition [5] [%]	inhibition [6] [%]	inhibition [7] [%]	inhibition [8] [%]	inhibition [9] [%]	inhibition [10] [%]	inhibition [11] [%]	inhibition [12] [%]	inhibition [13] [%]	inhibition [14] [%]	inhibition [15] [%]	inhibition [16] [%]	inhibition [17] [%]	inhibition [18] [%]	inhibition [19] [%]	inhibition [20] [%]
O=C(O[C@H]1CN[C@H](C#Cc2cc3ncnc(Nc4ccc(OCc5cccc(F)c5)c(Cl)c4)c3s2)C1)N1CCOCC1	18	4.1	9.08	1.93	1.46	5.97	4.01	10.4	12.3	7.71	6.81	5.55	5.83	0.52	1.52	6.98	52.8	82.2	85.3	5.92
COc1ccc(Nc2ncc(-c3ccccc3)o2)cc1OC	-1.98	-0.33	-0.29	0.89	2.73	-1.2	1.63	2.72	1.61	-1.69	-1.55	2.4	-5.15	2.84	6.24	0.01	-2.56	6.4	8.57	0.47
COC(=O)Nc1nc2ccc(Oc3ccc(NC(=O)Nc4cc(C(F)(F)F)ccc4F)cc3)cc2s1	-0.72	1.64	-2.5	63.5	93.5	51.3	68.4	83.3	86.1	74.1	83.7	16.8	36.6	29.6	73	-0.44	-0.72	3.56	3.36	3.43
O=C(O[C@H]1CN[C@H](C#Cc2cc3ncnc(Nc4ccc5c(cnn5Cc5ccccc5)c4)c3s2)C1)N1CCOCC1	9.06	-5.39	-1.26	-1.74	-2.68	-0.31	0.9	-0.59	1.79	-3.66	1.97	-0.25	2.72	-1.51	0.96	6.21	48.3	107	104	-0.71
O=C(Nc1n[nH]c2nnc(-c3cccnc3)cc12)C1CC1	-0.7	-0.13	-0.34	-3.08	-2.73	-1.3	-0.05	0.83	2.33	0.05	3.72	0.63	2.01	2.37	0.6	-2.7	-0.28	-0.62	1.8	-1.4
